Laboratory results reported in PubChem BioAssay.

target: Torsin-1A-interacting protein 1 (Homo sapiens) (UniProt Q5JTV8); assay: compound microarray binding of lysate hLAP1 – cell lysate, small-molecule microarray, COS7 lysate, 635/667 nm fluorescence, primary screen (AID 1116); conditions: 635 nm fluorescence, higher = more signal
Sequence (Q5JTV8 whole entry, looked up): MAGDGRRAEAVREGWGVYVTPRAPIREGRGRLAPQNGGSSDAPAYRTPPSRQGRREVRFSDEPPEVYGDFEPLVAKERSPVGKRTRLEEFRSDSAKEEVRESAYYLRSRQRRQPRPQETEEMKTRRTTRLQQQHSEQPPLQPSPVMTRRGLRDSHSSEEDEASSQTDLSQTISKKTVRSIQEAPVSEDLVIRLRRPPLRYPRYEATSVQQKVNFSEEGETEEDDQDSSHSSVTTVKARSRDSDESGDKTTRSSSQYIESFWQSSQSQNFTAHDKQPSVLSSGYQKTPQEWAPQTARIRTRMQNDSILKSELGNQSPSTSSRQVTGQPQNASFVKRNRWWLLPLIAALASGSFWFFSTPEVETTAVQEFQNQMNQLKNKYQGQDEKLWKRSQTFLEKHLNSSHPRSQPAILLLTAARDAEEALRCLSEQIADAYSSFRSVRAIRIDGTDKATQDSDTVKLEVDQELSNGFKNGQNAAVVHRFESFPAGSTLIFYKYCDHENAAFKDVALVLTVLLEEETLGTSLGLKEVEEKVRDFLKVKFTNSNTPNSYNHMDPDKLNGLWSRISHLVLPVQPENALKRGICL

Compound	composite z-score
CCN(CC)c1ccc(N2CC=CC34O[C@@H]5C=CCOC(=O)[C@@H]5[C@H]3C(=O)N(CCO)[C@@H]4C2=O)cc1 (stereo not given in full)	0.422
CCOC(=O)C1=CC[C@@H](c2ccccc2)N(S(=O)(=O)C[Si](C)(C)C)[C@H]1c1ccccc1	1.02
CN(C)CCCC[C@@H]1NC(=O)[C@@H]2C[C@H](C(=O)NCc3ccc(F)cc3)[C@H](c3ccc(O)cc3)N2C1=O	0.385
C=CCOC(=O)[C@H]1[C@@H]2C(=O)O[C@@H](c3ccccc3)[C@@H](c3ccccc3)N2[C@@H](c2ccc(OCCOC(=O)[C@@H]3C[C@@H]4C(=O)N[C@@H](CC(C)C)C(=O)N4[C@@H]3c3ccc(O)cc3)cc2)[C@]12C(=O)Nc1ccc(I)cc12	1.47
COCCCNC(=O)[C@@H]1c2ccccc2C(=O)N(C2CCCCC2)[C@H]1c1ccc(CO)cc1	1.25
CN(C)CCCC[C@@H]1NC(=O)[C@H]2C[C@@H](C(=O)NCc3ccc(F)cc3)[C@@H](c3ccc(O)cc3)N2C1=O	1.03
COc1ccc(C#Cc2ccc3c(c2)[C@]2(C(=O)N3)[C@H](C(=O)Nc3nc4ccccc4s3)[C@H]3C(=O)O[C@H](c4ccccc4)[C@H](c4ccccc4)N3[C@@H]2c2ccc(OCCO)cc2)cc1	2.08
C=CCC(OC(C)=O)[C@@H]1[C@@H](N(Cc2ccc(-c3cccc(C(F)(F)F)c3)o2)C(=O)c2cccc3ccccc23)c2cc(OCCCO)ccc2N1C(=O)c1ccc2ccccc2n1 (stereo not given in full)	0.406
C[N+](C)(C)CCCC[C@@H]1NC(=O)[C@H]2C[C@@H](C(=O)NCCCCCNC(=O)CS)[C@@H](c3ccc(O)cc3)N2C1=O	2.49
C=CCC(OC(C)=O)[C@@H]1[C@@H](N(Cc2cccc3ccccc23)C(=O)c2cccc3ccccc23)c2cc(OCCCO)ccc2N1C(=O)Cc1ccc2ccccc2c1 (stereo not given in full)	0.0057
COc1ccc(C(O)C2C=CC3C(=O)N(C)C(=O)C3N2Nc2ccc([N+](=O)[O-])cc2[N+](=O)[O-])cc1OCc1ccccc1 (stereo not given)	0.527
COCCOC(=O)N1C(=O)[C@@]2(c3cc(C#CCC(C(=O)OC)C(=O)OC)ccc31)[C@H](C(=O)N1CCc3cc(OC)c(OC)cc3C1)[C@H]1C(=O)O[C@H](c3ccccc3)[C@H](c3ccccc3)N1[C@@H]2c1ccc(O)cc1	0.965
C=CCNC(=O)[C@@H]1[C@H]2C(=O)O[C@H](c3ccccc3)[C@H](c3ccccc3)N2[C@H](c2ccc(O)cc2)[C@@]12C(=O)Nc1ccc(C#CC3(O)CCCCCC3)cc12	0.824
COCCOC(=O)N1C(=O)[C@@]2(c3ccccc31)[C@H](C(=O)N1CCCCCCC1)[C@H]1C(=O)O[C@H](c3ccccc3)[C@H](c3ccccc3)N1[C@@H]2c1ccc(O)cc1	5.09
N#Cc1ccc(C(O)C2C=CC3C(=O)NC(=O)C3N2Nc2ccccn2)cc1 (stereo not given)	-0.298
CC(C)C[C@H]1NC(=O)[C@@]23C(=O)N[C@@H](Cc4ccccc4)C2[C@H](C)[C@@]2(C)O[C@H]2C3/C=C/C/C=C\CNC(=O)[C@@H]2CCCN2C1=O (stereo not given in full)	0.268
CCCC[C@@H]1C[C@H]1[C@@H](NC(=O)Cc1ccccc1)c1ccc(Cl)cc1	1.12
NC(=O)N1C(=O)C2C(C1=O)C1C=C(CCCO)C2C(c2ccc(CN3CCCC3)cc2)N1Cc1cccc(OC(F)(F)F)c1 (stereo not given)	-0.226

Compound	composite z-score
CCOC(=O)C[C@H]1[C@H](OC(=O)c2ccc(C(=O)c3ccccc3)cc2)[C@@H](NC(=O)c2ccc3ccccc3c2)c2cc(OCCCO)ccc2N1C(=O)c1ccc2ccccc2n1	0.982
O=C1NC(=O)C2C1C=CC(C(O)c1ccc(F)cc1)N2Nc1ccccn1 (stereo not given)	0.513
COc1ccc([Si](C)(C)[C@H]2[C@H](CC(=O)N3Cc4ccccc4C[C@H]3CO)O[C@@]3(C(=O)N(Cc4cccc(N5C(=O)c6cccc7cccc5c67)c4)c4ccccc43)[C@@H]2C)cc1	0.302
COC(=O)[C@@]1(Cc2ccccc2)[C@@H]2[C@@H](CC(=O)[C@H]2CC(=O)C(=O)N(C)C)CN1C(=O)c1ccccc1	1.38
COC(=O)[C@]1(CO)N=C(c2ccc(OCCCO)cc2)O[C@@H]1c1ccccc1CN=[N+]=[N-]	0.751
CC(C)CNC(=O)[C@@H]1c2ccccc2C(=O)N(C(C)C)[C@H]1c1ccc(CO)cc1	1.58
Cc1c(NC(=O)/C(C#N)=C/c2ccc(Cl)cc2)c(=O)n(-c2ccccc2)n1C	1.58
O=C1c2ccccc2[C@](Cc2ccccc2I)(C(=O)O)[C@H](c2ccc(CO)cc2)N1Cc1ccccc1	0.712
CCC[C@@H]1C=C(C(=O)OCC)[C@H](c2ccccc2)N1S(=O)(=O)c1ccc(C)cc1	1.69
COCCOC(=O)N1C(=O)[C@@]2(c3cc(C#CCC(C(=O)OC)C(=O)OC)ccc31)[C@H](c1ccc(OCCO)cc1)N1[C@H](c3ccccc3)[C@H](c3ccccc3)OC(=O)[C@H]1[C@@H]2C(=O)N1CCCCCCC1	3.22
CCOC(=O)C[C@H]1[C@H](OC(=O)c2ccc(-c3ccccc3)cc2)[C@@H](NC(=O)CC(C)C)c2cc(OCCCO)ccc2N1C(=O)Cc1ccc(OC)cc1	0.418
COCCOC(=O)N1C(=O)[C@@]2(c3cc(C#CCC(C(=O)OC)C(=O)OC)ccc31)[C@H](C(N)=O)[C@H]1C(=O)O[C@H](c3ccccc3)[C@H](c3ccccc3)N1[C@@H]2c1ccc(OCCO)cc1	0.775
C=CCC(OC(C)=O)[C@@H]1[C@@H](N(Cc2ccc(-c3cccc(C(F)(F)F)c3)o2)C(=O)c2cccc3ccccc23)c2cc(OCCCO)ccc2N1C(=O)c1ccc2ccccc2c1 (stereo not given in full)	0.49
COC(=O)[C@@]1(Cc2ccccc2)[C@H]2c3cc(C(=O)N4CCCC4)n(Cc4ccc(C(F)(F)F)nc4)c3C[C@H]2CN1C(=O)c1ccccc1	0.658
C=CC[C@@]1(C(=O)O)N=C(c2ccc(OCCCO)cc2)O[C@@H]1c1ccccc1CN=[N+]=[N-]	0.976
COc1ccc([Si](C)(C)[C@H]2[C@H](CCn3cc([C@H](O)c4ccccc4)nn3)O[C@@]3(C(=O)N(C)c4c(Br)cc(C)cc43)[C@@H]2C)cc1	0.088
CC1(C)OC[C@@]23C=C(Br)[C@@H](C[C@H]12)[C@@]1(CO1)C3=O	0.0611
